Data taken from PubChem BioAssay (NCATS).
Where “and” joins values, the source holds several entries; their conditions need not be identical. Equal entries are not always repeated. Inconclusive results are not listed. Calls of active or inactive are those of the source. The call rests on the fitted dose curve; in most records, active means well fitted curve in the direction sought with a large enough effect; inconclusive means small, poorly fitted or top-dose-only effect, or another doubt; inactive means no such curve, though single readings can be large; an effect the other way counts as inactive or inconclusive.

assay: HepG2 cells viability qHTS for Zika virus inhibitors (AID 1347168); conditions: Zika counter-screen; series mostly up to 45.9 µM; activity change, negative = cytotoxicity: at the top concentration
Procedure, shortened: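 qHTS titration; 24-48 h compound exposure, 37 degrees C/5% CO2; DMEM, 4% FBS; CellTiter Glo ATP luminescence.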
On the % scale 0 is the no-effect control and ±100 the full control effect.

SMILES | activity change, negative = cytotoxicity | outcome
Cc1ccccc1N1C(=O)c2cc(S(N)(=O)=O)c(Cl)cc2NC1C (stereo unspecified) | 9.84% (inactive) | –
COc1cc2nc(N3CCN(C(=O)c4ccco4)CC3)nc(N)c2cc1OC | 5.98% [at 26.9 µM] (inactive) | –
CC1COc2c(N3CCN(C)CC3)c(F)cc3c(=O)c(C(=O)O)cn1c23 (stereo unspecified) | – | inactive
O=C1Cc2cc(CCN3CCN(c4nsc5ccccc45)CC3)c(Cl)cc2N1 | -1.56% (inactive) | –
Cc1cnc(C(=O)NCCc2ccc(S(=O)(=O)NC(=O)NC3CCCCC3)cc2)cn1 | 2.62% (inactive) | –
CC(C)(C)C(=O)Oc1ccc(S(=O)(=O)Nc2ccccc2C(=O)NCC(=O)O)cc1 | -0.137% (inactive) | –
O=C(c1ccc(F)cc1)C1CCN(CCn2c(=O)[nH]c3ccccc3c2=O)CC1 | -9.64% (inactive) | –
C[C@H]1c2cccc(O)c2C(O)=C2C(=O)[C@]3(O)C(O)=C(C(N)=O)C(=O)[C@@H](N(C)C)[C@@H]3[C@@H](O)[C@@H]21 | 1.9% (inactive) | –
Cn1ccc2cc3c(cc21)CCN3C(=O)Nc1cccnc1 | -5.76% (inactive) | –
CCOC(=O)Nc1ccc(NCc2ccc(F)cc2)nc1N | -9% (inactive) | –

assay: Tertiary RLuc qRT-PCR qHTS assay for Zika virus inhibitors (AID 1347169); conditions: infected Vero cells, reporter luminescence, 48-72 h; series mostly up to 45.9 µM; activity change, negative = inhibition: at the top concentration; further: nearly all actives have a fitted effect of over 55% in size; further: potency means the concentration at half of the fitted maximal effect; on activity change, negative = inhibition: top concentration of the series differs between compounds
Procedure, shortened: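 Orthogonal cell-based readout: luminescence measured 1-1.5 hrs after adding live-cell Renilla substrate to Vero cells that had been infected with ZIKV-RLuc (MOI 1-2) post-compound, incubated 48-72 hrs at 37 degrees C.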

SMILES | activity change, negative = inhibition | Potency
Cc1ccccc1N1C(=O)c2cc(S(N)(=O)=O)c(Cl)cc2NC1C (stereo unspecified) | -14.6% (inactive) | –
Cc1ccc(C(=O)Nc2ccc(S(=O)(=O)O)c3cc(S(=O)(=O)O)cc(S(=O)(=O)O)c23)cc1NC(=O)c1cccc(NC(=O)Nc2cccc(C(=O)Nc3cc(C(=O)Nc4ccc(S(=O)(=O)O)c5cc(S(=O)(=O)O)cc(S(=O)(=O)O)c45)ccc3C)c2)c1 | – | inactive
CC1COc2c(N3CCN(C)CC3)c(F)cc3c(=O)c(C(=O)O)cn1c23 (stereo unspecified) | – | inactive
O=C1Cc2cc(CCN3CCN(c4nsc5ccccc45)CC3)c(Cl)cc2N1 | -1.84% (inactive) | –
O=C(Nc1ccc([N+](=O)[O-])cc1Cl)c1cc(Cl)ccc1O | – | 294 nM (active)
Cc1cnc(C(=O)NCCc2ccc(S(=O)(=O)NC(=O)NC3CCCCC3)cc2)cn1 | 8.12% (inactive) | –
CC(C)(C)C(=O)Oc1ccc(S(=O)(=O)Nc2ccccc2C(=O)NCC(=O)O)cc1 | 11.8% (inactive) | –
O=C(c1ccc(F)cc1)C1CCN(CCn2c(=O)[nH]c3ccccc3c2=O)CC1 | 4.24% (inactive) | –
O=c1c(O)c(-c2ccc(O)c(O)c2)oc2cc(O)cc(O)c12 | 52.3% [at 5.25 µM] (inactive) and 65.1% [at 0.997 µM] (inactive) | –
Cn1ccc2cc3c(cc21)CCN3C(=O)Nc1cccnc1 | 5.2% (inactive) | –
CCOC(=O)Nc1ccc(NCc2ccc(F)cc2)nc1N | -4.63% (inactive) | –
